Experimental data reported in PubChem BioAssay (NCI).
The panel holds about 83,000 compounds, 20% with a hit somewhere; the sample as a whole holds those more often.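 Step 1: grow cells in 96-well plates. Step 2: add test compound at a single concentration. Step 3: incubate 48 h. Step 4: record percent growth.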 Values without a mark were called inactive. Calls of active or inactive are those of the source. Rule for the calls: active = growth percent below 10; inactive = the rest.

Legend:
Assay in all cases: NCI-60 one-dose screen, 48 h (100 = growth as untreated, 0 = no growth, -100 = all killed)
Conditions in all cases: 10 µM
NCI-H23 lung = system: NCI-H23 lung
NCI-H226 lung = system: NCI-H226 lung
NCI-H322M lung = system: NCI-H322M lung
HOP-62 NSCLC = system: HOP-62 NSCLC
NCI-H460 lung = system: NCI-H460 lung
NCI-H522 lung = system: NCI-H522 lung
A549/ATCC NSCLC = system: A549/ATCC NSCLC
786-0 renal = system: 786-0 renal
HOP-92 NSCLC = system: HOP-92 NSCLC
COLO 205 colon = system: COLO 205 colon

Row | SMILES | growth (NCI-H23 lung) | growth (NCI-H226 lung) | growth (NCI-H322M lung) | growth (HOP-62 NSCLC) | growth (NCI-H460 lung) | growth (NCI-H522 lung) | growth (A549/ATCC NSCLC) | growth (786-0 renal) | growth (HOP-92 NSCLC) [%] | growth (COLO 205 colon)
1 | CN1CCO/C1=C(/NC(=O)c1ccc(Cl)cc1)[P+](c1ccccc1)(c1ccccc1)c1ccccc1 | 84.5% | 89.3% | 96.6% | 95% | 94.1% | 58.4% | 102% | 103% |  | 
2 | O=c1[nH][nH]c(Nc2ccccc2)c1N=Nc1ccc(F)cc1 | 102% | 84.4% | 83.5% | 119% | 101% | 75.1% | 84.8% | 91.3% | 71.2 | 107%
3 | N#Cc1ccc(-c2nn(-c3ccc(C(=O)O)cc3)cc2CNc2ccc(Cl)cc2)cc1 | 73.3% | 85% | 88.8% | 81.3% | 93.1% | 81.3% | 84.6% | 87.2% | 133 | 142%
4 | CO[C@@H]1CSS[C@H]1Cn1nc(-c2ccc(Oc3ccccc3)cc2)c2c(N)ncnc21 | 63.5% | 24.7% | 76.4% | 111% | 77.4% | 17.3% | 45.7% | 55.3% |  | 61.8%
5 | C=C1CC[C@H](C(=C)C)[C@H]2C=C(C)C(=O)C3=C(C(=O)[C@@](C)(O)C3)[C@H]12 | -63.9% (active) | -57.8% (active) | -96.9% (active) | -72.7% (active) | -45.6% (active) | -88.6% (active) | -50.4% (active) | 2.21% (active) |  | -88.7% (active)
6 | O=C(CSc1nnc(-c2ccc3nc(-c4ccc(Cl)cc4)[nH]c3c2)o1)Nc1ccc(Cl)cc1 | -73.9% (active) | -68.8% (active) | -66.5% (active) | -56.4% (active) | -51.3% (active) | -45.1% (active) | -58.4% (active) | -76.8% (active) |  | 7.13% (active)
7 | Cc1ccc(-c2ccc(SCC(=O)Nc3ccc(S(N)(=O)=O)cc3Br)nn2)cc1 | 27.3% | 22.6% | 36% | 14.1% | 8.44% (active) | 47.2% | 15.8% | 16.4% |  | 33.1%
8 | Cc1ccc(C(C)C)cc1NC(=O)c1ccccc1O | 11.8% | 26.6% | 55% | 54.4% | 30.8% | 20.6% | 47.8% | 58.8% |  | 100%
9 | Cc1nc(Nc2nc(C)c3ccc(OCCN4CCOCC4)cc3n2)[nH]c(=O)c1C | -66.6% (active) | -47.2% (active) | -10.8% (active) | -34.5% (active) | 2.14% (active) | -52.3% (active) | 6.61% (active) | -25.1% (active) |  | 0.287% (active)
10 | CCN1CCN(c2ccc(NC(=O)Nc3ccc(-c4cc(C(=O)NC)c5ncccc5n4)cc3)cc2C(F)(F)F)CC1 | -99% (active) | -61.9% (active) | -100% (active) | -92.2% (active) | -100% (active) | -93.3% (active) | -88.4% (active) | -100% (active) |  | -76.3% (active)
11 | COc1ccc(CN2[C@H](C(=O)NCc3ccc(C(=O)NO)cc3)Cc3c([nH]c4ccccc34)[C@H]2C2CC2)cc1 | 52.3% | 55.8% | 59.4% | 63.1% | 33.6% | 22.2% | 61.3% | 61.7% |  | 47.3%
12 | COc1cccc(C(N)=Nc2ccc(OCCCCCCn3cncn3)cc2)c1 | 21.1% |  | 60.5% | 20.7% | 28.1% | -2.45% (active) | 26.5% | 40.9% | 79.3 | 
13 | CC(=O)Nc1ccc(-n2cnc3cc(-c4ccc(O)cc4)ccc32)cc1F | 49.2% | 9.75% (active) | 52% | 44.4% | 10.5% | -42.7% (active) | 33.8% | 32.4% |  | -11.4% (active)
14 | CN1CCN(Cc2ccc(C(=O)Nc3cccc(Nc4ccc5c(O)cccc5n4)c3)cc2C(F)(F)F)CC1 | -69.8% (active) | 41.3% | -18.6% (active) | -47.2% (active) | -18.5% (active) | -83.9% (active) | -14.2% (active) | -55.9% (active) |  | -78.6% (active)
15 | C#CCNC(=O)CCC(=O)OC[C@]12CC[C@@H](C(=C)C)[C@@H]1C1CC[C@@H]3[C@@]4(C)CCCNC(C)(C)[C@@H]4CC[C@@]3(C)[C@]1(C)CC2 (some centres not stated) | -91.8% (active) | -80.8% (active) | 39.2% | -23.9% (active) | -74% (active) | -82.7% (active) | -76.5% (active) | -58.3% (active) |  | -83% (active)
16 | COc1cc(/C=C/C(=O)c2ccc(S(=O)(=O)NCCNc3nc(Nc4ccc(F)cc4)nc(N(C)C)n3)cc2)cc(OC)c1OC | 13.7% | -21.6% (active) | 58.7% | 30.2% | 15.8% | 68% | 18.4% | -64.2% (active) |  | -50.8% (active)
17 | COc1ccc2[nH]c(O)c(N=NC(=O)COc3ccc(NC(=O)Nc4ccc(Cl)c(Cl)c4)cc3)c2c1 | -80.4% (active) | -75.6% (active) | 16.6% | -36% (active) | 15.5% | -90% (active) | -54.5% (active) | -33.2% (active) |  | -49.3% (active)
18 | CN(C)c1ccc(/C=C/c2nc3ccccc3c(=O)n2CC(=O)Nc2ccccc2)cc1 | 58.8% | -6.92% (active) | 48.6% | 37.3% | 16.8% | 48.7% | 33.6% | 20.1% |  | 69.6%
19 | Cc1ccc(-c2nc(Nc3ccc(S(N)(=O)=O)cc3)c3ccccc3n2)cc1 | 71.2% | 73.5% | 53.2% | 66.7% | 22.4% | 77.3% | 51.7% | 14.2% |  | 82.9%
20 | C=C[C@@]12CN3CC[C@]1(O)[C@@](C(=O)OC)(CO2)c1[nH]c2ccccc2c1C3 | 78% | 83.1% | 93.7% | 99.5% | 87.2% | 22.3% | 87.6% | 84% |  | 33.7%
21 | Cc1ccc2nc(-c3ccc(-c4nnc(SCC(=O)Nc5ccc(Br)cc5)o4)cc3)[nH]c2c1 | 50.3% | 62.1% | 80.7% | 72.9% | 14.4% | 62.6% | 89.5% | 84.6% |  | 87.3%
22 | COc1ccc(-c2nc(-c3ccccc3)c(-c3ccccc3)n2-c2ccc(S(=O)(=O)Nc3ncccn3)cc2)cc1OC | 94.8% | 75.1% | 77.4% | 76.9% | 95.6% | 89% | 87.6% | 64.6% |  | 133%
23 | Oc1ccc(/C=C2\CCCc3cc4ccc(O)cc4[o+]c32)c(O)c1 | 30% | 77.6% | 63.3% | 44.7% | 19.8% | 4.53% (active) | 83% | 24.4% |  | 
24 | CC(C)NC(=O)c1cc(-c2ccc(NC(=O)Nc3ccc(N4CCN(C)CC4)c(C(F)(F)F)c3)cc2)nc2cccnc12 | -84.6% (active) | -69.1% (active) | -90.6% (active) | -88.4% (active) | -61.7% (active) | -90.8% (active) | -78.9% (active) | -93.8% (active) |  | 
25 | Cc1ccc(CSc2nc(-c3ccc(F)cc3)c(C#N)c(=O)[nH]2)cc1 | 103% | 99.1% | 98.6% | 102% | 109% | 87.1% | 89.8% | 100% |  | 131%
26 | CC(=O)Nc1nc(-c2ccc(N3CCN(C)CC3)c(NS(=O)(=O)c3ccc(C(F)(F)F)cc3)c2)cs1 | 55.8% | 40.1% | 88.2% | 63.7% | 31.3% | 11.4% | 55.5% | -62.5% (active) |  | 36%
